Here are results for 104 compounds from ChEMBL document CHEMBL4513216, “Probing the Open Global Health Chemical Diversity Library for Multistage-Active Starting Points for Next-Generation Antimalarials” (ACS Infect Dis, 2020).

In all, about 68,000 compounds went through this assay and about 2,700 (4%) showed an effect of 50% or more. What follows is part of a selection rich in strong results, with near analogues and random picks from the rest.

The assay concerns Plasmodium berghei. As to the kind of experiment: Screen against P. berghei liver stage (PbLuc), transformed with Luciferase, at 2uM. The class given is functional, HepG2. The conditions noted are these: tested at 2 uM.
As for `CCn1c(CC2CCN(C(=O)c3cc(CC(C)C)on3)CC2)n[nH]c1=O`, the INHIBITION is 55.25%.
To `CN(C)CCOc1ccccc1N1CCN(C(=O)C(C)(C)C#N)CC1` belongs -4.91%.
Regarding `CCCc1nc(C)cc(N2Cc3cnn(CCO)c3C2)n1`, the INHIBITION is given as -18.52%.
To `O=C(C1CCCCC1)N1CCC2(CC1)CNCc1ccccc12` belongs 31.27%.
With `Cc1nnsc1CN1C[C@@H]2CC[C@H]1CN(Cc1ccccn1)C2` the figure was -17.17%; with `CCc1ncncc1C(=O)N1CCCC(n2nc(C)nc2C)C1` (centres undefined), -26.85%.
To `COCC(O)CN(C)c1cc(C(F)(F)F)nc(-c2cccnc2)n1` (centres undefined) belongs -2.47%.
On to `CCn1nc(C)c(CN(CCOC)C(=O)c2ccccc2N(C)C)c1C`, for which the INHIBITION stood at 15.74%.
For `CC(NC(=O)Nc1cccnc1N1CCOCC1)c1ccncc1` (centres undefined), the INHIBITION is recorded as 0.45%.
With `CC(Cn1cccn1)NC(=O)NCCc1cccs1` (centres undefined), the INHIBITION is given as -26.87%.
With `CCN(CCNC(=O)C1CCN(C(C)=O)CC1)c1ccccc1C` the figure was 31.13%.
`COCC(=O)Nc1nn(Cc2ccc(F)cc2)cc1Cl`: the INHIBITION turned out to be -20.28%.
With `OC1(CNc2ccc(Br)cn2)CCOCC1` the figure was -58.79%.
With `CC(C)c1nn(C)c(N(C)C)c1CNCC(O)c1ccccc1` (centres undefined) the figure was 35.65%; with `COc1ccc(-n2cc3nc(N4CCCC4)[nH]cc-3c2=O)cc1Cl`, 26.03%.
On to `OCc1c(Cl)ncn1-c1ccc(F)cc1`, for which the INHIBITION was determined as 22.43%.
To `CN1[C@@H](C(=O)NCC2CC2)C[C@H]2CN(Cc3ccsc3)C[C@H]21` belongs 1.29%.
With `CCSC(C)C(=O)N1CCC(c2nn(C)c(=O)n2-c2ccccc2)CC1` (centres undefined) the figure was -45.11%.
To `O=C(CCC1CCCC1)NCCn1nc(C2CCNC2)c2nccnc21` (centres undefined) belongs 26.52%; to `Cc1noc(CNc2ccccc2N2CCCCC2)n1`, -11.41%; to `COC(=O)c1cccc(C(=O)N2CCN(c3cc(Cl)ccc3C)CC2)n1`, 18.76%.
With `CC(C)CN1CCc2[nH]cnc2C12CCN(C(=O)c1cccnc1)CC2`, the INHIBITION is listed as 0.3%.
To `CSc1ccc(C(=O)C2CCCN(C(=O)CCn3cncn3)C2)cc1` (centres undefined) belongs 55.25%.
With `CN(C)C(=O)c1cn[nH]c1C1(C)CCCN(Cc2ccccn2)C1` (centres undefined) the figure was 70.33%; with `Cc1cc(N(C)C)nc(NC2CCc3nc(C)nn3C2)n1` (centres undefined), 13.28%.
For the compound `CCCc1nc(CN2CCN(C(C)c3nc(C4CC4)no3)CC2)no1` (centres undefined), the INHIBITION was 50.18%.
With `Cc1cnn(CC2CCCN2C(=O)CCc2ccc3c(c2)OCO3)c1` (centres undefined) the figure was -26.45%; with `Cn1cncc1CN1C[C@@H]2OCCN(c3ncccn3)[C@@H]2C1`, 25.02%.
With `Cc1cc(C(=O)N2CCc3ncnc(-c4cnn(C)c4)c3CC2)c(C)o1` the figure was 55.94%; with `COc1cccc(-n2nnc(C(=O)N3CCOC(C)C3)c2C)c1` (centres undefined), 32.64%; with `Cc1ccccc1CN(C)C(=O)CN1CCOC(Cn2cncn2)C1` (centres undefined), 2.07%.
To `Cn1[nH]c(C2CC2)c(-c2ccc3c(c2)OCO3)c1=N` belongs 58.6%.
Turning to `Cc1nc(COc2ccc(CNCCn3cccn3)cc2)cs1`, the INHIBITION is given as 12.01%.
To `NS(=O)(=O)c1ccc(F)c(C(=O)NCCSc2ccccn2)c1` belongs 32.97%; to `COCC(=O)N1CCCC(C(=O)N(C)CCn2ccnc2C)C1` (centres undefined), 46.04%; to `Cc1ccc2c(c1)C(=O)NCC1(CCN(C(=O)c3ccnn3C)CC1)O2`, 59.27%.
On to `Cc1ccc(CC(=O)N2CCCCC2c2nc(C)cs2)cn1` (centres undefined), for which the INHIBITION stood at -39.92%.
With `Cc1cnn(CC2CCCCN2CC(=O)Nc2nc(C)cs2)c1` (centres undefined) the figure was 67.69%; with `CC(C)NC(=O)Nc1ccc(CNCc2cccc(C#N)c2)cc1`, -68.26%.
In the case of `OCC1CCCN1c1cc(NCc2cc3ccccc3o2)ncn1` (centres undefined), the INHIBITION is reported as -15.36%.
To `CN(C)CCN1CCc2ncc(CN(C)Cc3ccco3)n2CC1` belongs 52.05%; to `Cn1cnc2c1CCN(CC(=O)N(Cc1ccccc1F)C1CC1)C2`, 18.99%; to `CN(Cc1cnn(C)c1)C1CCCN(Cc2noc(C3CC3)n2)C1` (centres undefined), 22.75%.
With `Cc1cc(C)n(CC2CCCN2C(=O)c2cccnc2N(C)C)n1` (centres undefined) the figure was 56.02%; with `Cc1nc2ccnn2c(C)c1CCC(=O)N1CCN(C2CC2)CC1`, 26.4%.
To `CCN1CCCC1CNC(=O)CCc1cccs1` (centres undefined) belongs 9.27%; to `N#Cc1ncn(CCC(=O)Nc2ccc(Cl)cc2F)n1`, 5.52%.
For `COC(=O)c1cccc(S(=O)(=O)NC(=O)c2ccccc2F)c1`, the INHIBITION is reported as 0%.
To `CCNC(=O)[C@@H]1C[C@H](N)CN1C1CCN(c2ccccc2OC)CC1` belongs 23.64%; to `COc1ccccc1CN1CC[C@H]2C[C@@H](C(=O)N3CCCC3)O[C@H]2C1`, 52.4%; to `COc1ccccc1CN1C[C@@H]2COC[C@]2(COCc2ccncc2)C1`, 38.11%.
With `CCOc1ccc(SCCNS(=O)(=O)CC)cc1`, the INHIBITION is 20.15%.
As to `CN(CCCOc1ccccc1Cl)C(=O)CN1CCNC1=O`, the INHIBITION was -9.33%.
To `Cc1cc(C)n(CCN2CCC(N(C)Cc3noc(C4CC4)n3)C2)n1` (centres undefined) belongs 12.66%; to `Brc1cnc(NCCCOC2CCOCC2)nc1`, 21%.
To `Cc1ccccc1OCCC(=O)N1CCCC(n2cncn2)C1` (centres undefined) belongs 2.08%; to `CC(C)(C)CN1CCC[C@H]1c1nc(-c2cncnc2N)no1`, -10.21%; to `CC(C)c1cc(N[C@@H](CO)C(N)=O)n2nccc2n1`, 50.42%.
With `C[S+]([O-])c1nncn1CC(=O)c1ccc2c(c1)CCO2` (centres undefined) the figure was -0.75%; with `O=C(c1ccco1)N1CCC2(CCCN(c3ncccn3)C2)C1` (centres undefined), -18.02%.
For the compound `C[C@H](NC(=O)C1CCCC1)c1nc2cc(-c3ccc(F)cc3)ncn2n1`, the INHIBITION is given as 39.48%.
On to `O=C(c1cccc(-n2cccn2)c1)N1CCCOC(CN2CCCC2)C1` (centres undefined), for which the INHIBITION is reported as 33.9%.
Turning to `CSCC(=O)N1CCOC(c2nc(C(C)(C)C)n[nH]2)C1` (centres undefined), the INHIBITION turned out to be -17.77%.
`CCCS(=O)(=O)CC(=O)Nc1ccsc1`: the INHIBITION worked out at 22%.
To `CC(C)c1ccc(OCCC(=O)N2CCC(C(N)=O)CC2)cc1` belongs 3.33%; to `O=C1COC2(CCN(Cc3cccs3)CC2)CN1c1ccccc1`, -10.6%; to `Cc1occc1C(=O)N1CCC(C(O)c2ccc(Cl)cc2)CC1` (centres undefined), 59.03%.
With `CN(Cc1cncnc1)[C@@H]1CN(Cc2ccco2)C[C@@H]2CCCO[C@@H]21`, the INHIBITION was -37.2%.
With `Cc1nc(C)n(CC2CCCN2CC(=O)Nc2cc(C(C)C)no2)n1` (centres undefined) the figure was 35.42%.
To `COCCN(CCOC)C(=O)NC1CCCCC1` belongs -20.08%.
As to `Cn1c(N2CC[C@H](O)C2)nc2cc(C(N)=O)ccc21`, the INHIBITION is 26.7%.
To `CCn1[nH]c(C)c2c(C(F)(F)C(F)(F)F)cc(=O)nc1-2` belongs 1.01%.
With `COc1ccnc(N2CCN(C(=O)Cc3csc(C)n3)CC2)n1` the figure was 51.35%; with `Cc1nc2ccccc2nc1CN1CCCC1Cn1cncn1` (centres undefined), 53.72%.
On to `COc1ccnc(NC2CCN(CC(=O)Nc3ccccc3)CC2)n1`, for which the INHIBITION is on record as -37.65%.
To `Cn1cc(-n2cc3nc(N4CCOCC4)[nH]cc-3c2=O)cn1` belongs 13.95%; to `CS(=O)(=O)N(Cc1ccon1)c1ccc2c(c1)OCO2`, 37.25%.
To `CN(C)C(=O)CN1CC[C@H]2CN(S(C)(=O)=O)C[C@@H]2C1=O` belongs 21.06%; to `COCCCNC(=O)c1cn(C(C)C)cc2c(=O)[nH]nc1-2`, 15.34%.
To `Cc1cccc(C(=O)N2CCCC(Cc3cncc4ccccc34)C2)n1` (centres undefined) belongs 33.77%; to `Cc1cccc(C(=O)N2C[C@@H](C)[C@@]3(CCN(c4ccsc4)C3=O)C2)n1`, 15.44%; to `O=C(CCc1cccc(Cl)c1Cl)N1CCOCC1c1ncon1` (centres undefined), 58.52%.
For the compound `CCN(CC)C(=O)C1CCCN(CC(=O)Nc2c(C)nn(CC)c2C)C1` (centres undefined), the INHIBITION was 23.58%.
Regarding `Fc1cccc(CN2CCC(c3n[nH]c4ncccc34)CC2)c1F`, the INHIBITION is on record as 12.36%.
To `NC(=O)N1CCCN(CCCSCc2ccccc2)CC1` belongs -16.28%; to `Cc1nc(CN(C)C2CCCN(c3cccnn3)C2)no1` (centres undefined), 51.21%.
To `O=C(NC1CCN(c2ncccc2F)C1)c1cccc(-n2ccnn2)c1` (centres undefined) belongs 25.78%.
To `CCN(CC)c1nc(Nc2cccc(C(C)O)c2)nc2ccccc12` (centres undefined) belongs 6.9%; to `Cc1cc(CN2CCC(c3ccnn3CCO)CC2)no1`, 20.28%.
As for `Cc1cc(C2CCCN2CCCc2nc3ccccc3o2)on1` (centres undefined), the INHIBITION is reported as -27.69%.
For `CCc1c(C(=O)O)nnn1-c1ccc(C)cc1C`, the INHIBITION is -54.75%.
With `Cn1nc2c(cc1=O)CN(Cc1coc(-c3ccc(F)cc3)n1)CC2` the figure was -21.39%; with `CCC[C@@H]1CN(Cc2ccccc2-c2ccco2)C[C@H]1NC(C)=O`, 28.19%.
With `CCN(CC)Cc1ccccc1NCc1c(C)noc1C` the figure was 71.91%; with `CCOC1CCC2(CCN(C(=O)c3c[nH]cn3)CC2)c2ccccc21` (centres undefined), 28.46%; with `CN(CCCOc1ccccc1Cl)C(=O)CN1C(=O)CCNC1=O`, 27.67%.
With `Cc1nc(CN(Cc2ccccc2F)C2CCC2)no1` the figure was -3.11%.
`COc1cc2c(nn1)CCN(Cc1nc(Cc3ccccc3)no1)C2`: the INHIBITION was found to be 48.93%.
With `CNC(=O)c1csc(-c2ccoc2)n1` the figure was 52.3%; with `Cc1nc(C)c(C(=O)N2CCc3nnc(C4CCCCN4C)n3CC2)s1` (centres undefined), 26.44%.
`CC1CCN(C(=O)[C@@H]2C[C@@H]3CCN(Cc4nccs4)C[C@H]3O2)CC1`: the INHIBITION was 31.76%.
On to `COc1cccn(Cc2nnc(-c3cccc(F)c3)o2)c1=O`, for which the INHIBITION was determined as 25.02%.
To `Cc1ncsc1-c1nc(Cc2cccs2)nn1C1CCN(C)CC1` belongs 43.44%.
With `N#Cc1cccnc1N1CCN(C(=O)CCC(=O)c2cccs2)CC1` the figure was 53.81%.
